Only some compounds are listed: those with a hit (about 2.4% of all), similar ones and a draw of the others.
D2 antag – antagonizes the human D2 dopamine receptor; P14416; HEK293 TREx D2 cells, calcium flux, dopamine EC80; inhibition, % at 10 µM; 2% of 340,000 active; AID 485344; in the data active means inhibition above about 30%; inactive means below that, where a call was filed
Target sequence (P14416 whole entry, looked up): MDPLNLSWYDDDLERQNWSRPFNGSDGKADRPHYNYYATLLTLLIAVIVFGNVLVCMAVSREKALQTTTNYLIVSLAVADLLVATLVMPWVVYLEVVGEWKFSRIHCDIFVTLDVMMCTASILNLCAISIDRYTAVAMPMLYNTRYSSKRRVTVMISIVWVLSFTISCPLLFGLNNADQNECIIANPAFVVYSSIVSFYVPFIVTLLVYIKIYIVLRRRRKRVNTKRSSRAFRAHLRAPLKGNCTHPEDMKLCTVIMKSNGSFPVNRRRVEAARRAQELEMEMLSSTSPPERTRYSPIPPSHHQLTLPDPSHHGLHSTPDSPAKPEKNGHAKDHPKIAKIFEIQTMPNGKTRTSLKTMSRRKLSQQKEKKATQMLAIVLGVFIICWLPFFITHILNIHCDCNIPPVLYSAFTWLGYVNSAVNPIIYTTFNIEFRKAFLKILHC
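Dopamine at EC80 is the agonist stimulus; test compounds precede it by 180 s. Calcium flux read kinetically in a force-coupled, inducible HEK293 T-REx D2 cell line.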
D2 PAM-1 – positively modulates the human D2 dopamine receptor allosterically. P14416. HEK293 T-REx D2, calcium flux, EC20 dopamine potentiation. potentiation, % at 10 µM. 0.34% of 340,000 active;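 active means potentiation over 3 SD above the plate norm, cut at about 30% in these data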
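Tetracycline-induced Hek293 Trex D2 cells, force-coupled to calcium, loaded with no-wash calcium dye. Compound added with 180 s kinetic read for agonism, then EC20 dopamine and a further 180 s read for potentiation.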
D2 PAM-2 – potentiates the human D2 dopamine receptor allosterically | potentiation, % (concentration not given with the values) | DiscoveRx D2 beta-arrestin cells, luminescence, 90 min; 100% = 57 uM dopamine signal | P14416 | 0.23% of 360,000 active; in the data active means potentiation above about 50%; inconclusive means mostly about 30% to 49%
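PathHunter beta-arrestin assay in DiscoveRx D2 cells. Compounds were added with an EC20 of dopamine (50 nM final) for 90 min at 37 deg C. Luminescence was read 1 h after detection reagent, with 57 uM dopamine as the EC100 control.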
D2 ag-1 – D2 dopamine receptor (human) agonism; P14416; HEK293 T-REx D2 cells, calcium flux agonist mode; activation, % at 2 µM; 0.53% of 340,000 active;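 active means activation over 3 SD above normal in the single-dose calcium agonist read, cut at about 30% in these data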
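Agonism scored from kinetic calcium signal (1 read/sec, 180 s) following compound pin transfer, after a 10 s baseline. Cells: HEK293 Trex line expressing inducible D2 receptor coupled to calcium, dye-loaded after overnight culture at 30 C.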
D2 ag-2 – activates the human D2 dopamine receptor. P14416. DiscoveRx PathHunter D2 beta-arrestin, luminescence, 90 min; 100% = 57 uM dopamine signal. 0.084% of 360,000 active. AID 624465. activation, % (test concentration not listed); in the data active means activation above about 40%; inconclusive means between about 15% and that limit
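Agonist mode: compounds alone added to overnight-plated D2 PathHunter cells for 90 min at 37 C, with 57 uM final dopamine (EC100) defining full response. Beta-arrestin recruitment detected by chemiluminescent reagent, read after 1 h at ambient temperature.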
D3 ag – activates human D3 dopamine receptor beta-arrestin recruitment; AID 720506; 4% of 2,300 active; shares compounds with D2 ag-1; DiscoveRx D3 beta-arrestin cells, luminescence, 90 min; Potency, µM (highest dose often 76.9 µM), actives largely listed as activators; further: nearly all actives have a fitted effect of over 70% in size
D2 ag-3 – activates human D2 dopamine receptor in D3 counterscreen | shares compounds with D2 ag-1 | DiscoveRx PathHunter D2 beta-arrestin, luminescence, 90 min; response scale: percent relative to full dopamine signal | Potency, µM (series often up to 76.9 µM), most hits filed as activators | 5.9% of 2,300 active; further: nearly all actives have a fitted effect of over 70% in size
Numbers stand for hits; – = inactive; ? = inconclusive; · = not tested or not shown; ! = a repeat was not active. Unless noted, the call rests on the fitted dose curve; in most records, active means well fitted activation curve with a large enough effect; inconclusive means small, poorly fitted or top-dose-only effect; inactive means flat fitted curve, though single readings scatter.

SMILES	D2 antag	D2 PAM-1	D2 PAM-2	D2 ag-1	D2 ag-2	D3 ag	D2 ag-3
COC(=O)c1cc(OC)c(OC)cc1NC(=O)c1ccco1	–	–	–	–	–	·	·
COc1ccc(C)cc1NC(=O)CN1CCN(c2ccccn2)CC1	–	–	–	53	–	–	–
Cc1cccc2sc(NC(=O)CSCc3ccccc3)nc12	–	–	–	44	–	–	–
Cc1oc(-c2ccccc2F)nc1CN1CCC(C(=O)NCc2cccs2)CC1	–	–	–	52	–	–	–
Cc1ccccc1C(=O)NC1CCN(Cc2ccccc2)CC1	–	–	–	–	–	·	·
CCSc1ncc(Cl)c(C(=O)N(Cc2ccccc2)c2ccc(OC)cc2)n1	·	–	·	·	·	·	·
Cc1ccc(CSC2=NCCN2S(=O)(=O)c2ccc(C)cc2)cc1	·	·	–	·	–	·	·
O=C(CSCc1c[nH]c(=O)[nH]c1=O)OCC(=O)c1ccc(Br)cc1	·	·	–	·	–	–	–
COc1ccccc1NC(=O)c1nnn(CC(=O)Nc2ccccc2)c1N	–	–	–	–	–	·	·
C/C(=N\NC(=O)c1ccc2c(c1)OCO2)c1ccc(NC(=O)CCCC(=O)O)cc1	–	–	–	–	–	·	·
OC1(CNCc2ccccc2)C2CC3CC(C2)CC1C3 (centres undefined)	56	–	–	49	–	–	–
CCCC(=O)Nc1ccc(NC(=O)c2ccccc2)nc1	–	–	–	–	–	·	·
CCN(C(=O)COC(=O)c1ccc(O)cc1O)c1c(N)n(Cc2ccccc2)c(=O)[nH]c1=O	–	–	–	–	–	–	–
O=C(CCCn1c(=O)[nH]c2ccsc2c1=O)N1CCN(Cc2ccc3c(c2)OCO3)CC1	·	–	–	·	–	–	–
COc1ccc(C(OCC(O)CNCCc2ccccc2)c2ccc(OC)cc2)cc1 (centres undefined)	–	–	–	51	–	–	–
Nc1ccn(CC(=O)NCc2ccc3[nH]ccc3c2)c(=O)n1	–	–	–	–	–	–	?
CCOC(=O)c1ccc(-c2c(-c3ccc(OC)cc3)oc(=O)c3cc(OC)c(OC)cc23)cc1F	·	·	–	·	–	–	–
Cc1ccc(Cl)cc1NC(=O)CCCN1C(=O)CCn2nc(-c3cn(C)c4ccccc34)cc21	·	–	·	–	·	·	·
c1ccc(C2CCC(N3CCN(c4ccccc4)CC3)CC2)cc1 (centres undefined)	–	–	–	64	–	–	–
CC1(C)CC(O)(CNCc2ccc3c(c2)OCO3)CCO1 (centres undefined)	88	–	–	70	?	–	?
Cc1ccc(NC(=O)Cn2c(=O)n(CCCS(=O)(=O)C3CCCCC3)c(=O)c3ccccc32)cc1F	·	–	·	–	·	·	·
COc1ccc(Br)cc1CNC(=O)CN1C(=O)c2cccnc2Oc2ccc(C)cc21	·	–	·	–	·	·	·
CCN(CC)Cc1cc(Oc2ccc(O)c(CN(CC)CC)c2)ccc1O	·	·	–	·	–	·	·
CCc1ccccc1NC(=O)C1CCCN1S(=O)(=O)c1ccc(-c2ccc(=O)[nH]n2)s1 (centres undefined)	–	–	–	–	–	–	–
C/C=C(\C)CN1CCN(c2ccccc2F)CC1	65	–	–	38	–	–	–
SMILES	D2 antag	D2 PAM-1	D2 PAM-2	D2 ag-1	D2 ag-2	D3 ag	D2 ag-3
C=CCN1C(=O)C(CC(=O)O)SC1=Nc1cccc([N+](=O)[O-])c1 (centres undefined)	–	–	–	–	–	·	·
O=C(NC1(Cc2ccccc2)CCN(CCc2cccs2)C1=O)c1ccccc1 (centres undefined)	–	–	–	–	–	–	–
CCn1c(=O)c2sccc2n2c(CCC(=O)Nc3ccc(F)cc3)nnc12	·	·	·	–	·	·	·
O=C(Cc1cccc(NC(=O)C2CCN(C(=O)C3CC3)CC2)c1)Nc1cccc(C(=O)N2CCCC2)c1	–	–	–	–	–	–	–
OC(CNCCc1ccc(C(F)(F)F)cc1)COc1cccc2ccccc12 (centres undefined)	–	–	–	–	–	–	–
COc1ccc(/C=N/Nc2nnc(-c3ccccc3)c(=O)[nH]2)cc1	–	–	–	60	–	–	–
Cn1c(=O)c2nc(SCC(=O)Nc3cc(Cl)cc(Cl)c3)n(C)c2n(C)c1=O	·	–	·	–	·	·	·
CCCOc1ccc(C(=O)NNC(=S)NC(=O)c2ccco2)cc1	–	–	–	33.9	–	–	–
Cc1ccc(NC(=O)c2cnc(SCC(=O)N3CCOCC3)n(C)c2=O)cc1C	·	–	·	–	·	·	·
CCCN(CCC)CCNC(=O)c1cc2c(-c3ccccc3F)nn(C)c2s1	41.5	–	?	42.6	66.7	–	?
CSc1ccccc1NC(=O)C1C2CCC(C2)C1C(=O)O (centres undefined)	–	–	–	–	–	–	–
CCCSCCCNC(=O)Cn1nc(CC)n2c(cc3c(OC)cccc32)c1=O	–	–	–	40	–	–	–
N#CN1C2CCC1CC(O)(c1ccccc1)C2 (centres undefined)	·	·	–	·	–	·	·
Cc1cccc(C(=O)NC(=S)NCc2ccccc2)c1	·	·	–	·	–	·	·
CNS(=O)(=O)c1cn(CC(=O)N2CCN(c3cccc(C)c3C)CC2)cc1S(=O)(=O)NC	·	–	·	–	·	·	·
C=CC[n+]1c(-c2ccc(Cl)cc2Cl)csc1Nc1c(C)n(C)n(-c2ccccc2)c1=O	49	–	–	57	–	–	–
CN(C)c1ccc(NC(=O)C(=O)NCCOc2ccccc2)cc1	–	–	–	34	–	?	–
Cc1c(O)c(=O)ccn1C	31!	–	–	57!	–	–	–
O=C(CC1SC(N2CCCC2)=NC1=O)Nc1ccc(C(=O)NCc2ccc(F)cc2)cc1 (centres undefined)	–	–	–	–	–	·	·
CN(CCNC(=O)C1CCC(=O)N(Cc2ccc(Cl)cc2)C1)CCc1ccccc1 (centres undefined)	–	–	–	45	–	–	–
O=C(NCCCc1ccccc1)c1ccc(F)cc1	–	–	–	–	–	·	·
CCn1nnnc1SCC(=O)N1CCCCC1	–	–	–	–	–	·	·
COC(=O)CN1C(=O)CSc2ccc(S(=O)(=O)Nc3ccc(C(C)=O)cc3)cc21	·	–	·	–	·	·	·
COc1cccc(NC(=O)CN(C)C(=O)c2csc3c2CCCC3)c1	·	·	–	·	–	–	–

Screens from PubChem.
